Hsp70 act – Hsp70 transcriptional activators, primary screen, cell-based, HeLa, Hsp70 promoter luciferase, luminescence, 10 µM; HeLa Hsp70 promoter luciferase reporter; scaled: vehicle 0, proteasome-inhibitor control 100%; activation, % at 10 µM; 200,000 compounds, 0.04% hits; AID 1203, 2008;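 active = activation above the mean across all tested compounds plus 3 SD, cutoff set per campaign, cut at about 5.5% in these data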;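 also: 100% = MG132 at 30 µM as the positive control and 0% = DMSO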
S1P4 agonist – S1P4 receptor agonists, primary screen, cell-based; S1P4-expressing cell line, agonist reporter assay; activation, % at 4.98 µM; Sphingosine 1-phosphate receptor 4 (Homo sapiens), O95977; 220,000 compounds, 0.35% hits; AID 1509, 2009; in the data active = activation above about 11%;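 also: 0% = DMSO vehicle and 100% = reference agonist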
Pf gametocyte – late stage P. falciparum gametocyte viability inhibitors, primary screen, ATP luminescence, HTS; 150,000 compounds, 0.065% hits; P. falciparum stage V gametocytes, 24 h; inhibition, % at 10.9 µM; AID 743093, 2013;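 active = inhibition above the mean plus 3 SD of compounds within the control limits, set per campaign, cut at about 38% in these data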;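 also: 0% = DMSO wells and 100% = medium only without gametocytes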
S1P4 antag – S1P4 receptor antagonists, primary screen, cell-based; Sphingosine 1-phosphate receptor 4 (Homo sapiens), O95977; S1P4-expressing cells, antagonist mode, reporter read-out; inhibition, % at 4.98 µM; 220,000 compounds, 0.26% hits; in the data active = inhibition above about 29%;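 also: 0% = wells stimulated with agonist and 100% = vehicle wells without agonist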
S1P3 antag – S1P3 receptor antagonists, primary screen, cell-based; Sphingosine 1-phosphate receptor 3 (Homo sapiens), Q99500; CHO S1P3 NFAT-BLA reporter, FRET fluorescence, antagonist mode; inhibition, % at 4.98 µM; 170,000 compounds, 0.27% hits; AID 485, 2006;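 active = inhibition above the plate cutoff, the mean inhibition of test wells on that plate plus 3 SD, cut at about 28% in these data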;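 also: cells challenged with S1P at its EC80 of 0.8 µM; blue over green emission ratio from cleaved BLA substrate after 4 h stimulation; 0% = S1P-stimulated wells and 100% = unstimulated DMSO-only wells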
S1P4 antag conf – S1P4 receptor antagonists, human, confirmation, cell-based | S1P4-expressing cell line, antagonist mode, reporter read-out | AID 1524, 2009 | inhibition, % at 4.98 µM | shares compounds with S1P4 antag | 520 compounds, 71% hits; in the data active = inhibition above about 30%
S1P1 antag – S1P1 receptor antagonists, human, counter-screen for S1P4 antagonist project, cell-based; shares compounds with S1P4 antag; cell-based S1P1 antagonist counterscreen, inhibition; inhibition, % at 4.98 µM; 520 compounds, 37% hits; AID 1564, 2009; in the data active = inhibition above about 40%;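 also: receptor stimulated with S1P near its EC80; 0% = agonist stimulated wells and 100% = vehicle only wells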
Target sequence (P21453 whole entry, looked up): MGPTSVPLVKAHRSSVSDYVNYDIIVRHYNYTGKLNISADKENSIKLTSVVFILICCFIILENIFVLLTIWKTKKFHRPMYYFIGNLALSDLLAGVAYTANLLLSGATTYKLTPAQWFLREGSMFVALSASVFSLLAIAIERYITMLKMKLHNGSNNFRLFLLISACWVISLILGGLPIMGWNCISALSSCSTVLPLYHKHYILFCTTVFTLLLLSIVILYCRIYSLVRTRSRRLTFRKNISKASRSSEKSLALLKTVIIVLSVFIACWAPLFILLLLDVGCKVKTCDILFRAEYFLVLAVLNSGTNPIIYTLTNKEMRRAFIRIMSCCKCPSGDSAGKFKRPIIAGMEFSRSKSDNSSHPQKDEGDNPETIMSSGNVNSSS
An asterisk follows results filed as active; x = no result given. A selection: hits, their analogues and other compounds. The true share with any hit is near 0.83%.

SMILES	Hsp70 act	S1P4 agonist	Pf gametocyte	S1P4 antag	S1P3 antag	S1P4 antag conf	S1P1 antag
CCC(=O)Nc1ccc(C(=O)Cn2ncc(Cl)c(Cl)c2=O)cc1	x	-2	7	75*	6	106*	48*
CC(C)N(C(=O)COC(=O)c1ccccc1C(=O)c1ccc(Cl)c([N+](=O)[O-])c1)C(C)C	0	-1	-2	31*	-3	60*	46*
O=c1[nH]nc(-c2ccccc2)c2ccccc12	x	2	-34	14	10	x	x
Cc1ccc(NC(=O)N2CCN(c3ncccc3C(F)(F)F)CC2)cc1	x	1	9	15	7	x	x
O=C(Oc1cccc(/C=N/Nc2nc(Nc3ccccc3)nc(N3CCOCC3)n2)c1)c1ccco1	0	-1	x	38*	-6	70*	48*
COc1ccccc1N1CCN(C(=O)CCCCCn2c(=O)[nH]c3ccsc3c2=O)CC1	0	2	12	2	4	x	x
Cc1cccc(N2CCN(C(=S)Nc3ccc4nc5n(c(=O)c4c3)CCCCC5)CC2)c1C	0	-1	21	-11	5	x	x
COc1ccc(CCNC(=O)c2cccnc2Cl)cc1OC	x	x	-7	x	x	x	x
COc1ccc(NC(=O)Cn2ncc(Cl)c(Cl)c2=O)cc1S(=O)(=O)N1CCOCC1	0	3	x	33*	-8	27	12
Cc1cc(C)nc(S/C=C/C(=O)c2ccccc2F)n1	x	-1	2	43*	-2	78*	-1
Cc1ccccc1C1NC(=S)NC2=C1C(=O)CCC2 (configuration not stated)	0	0	-8	-12	-1	x	x
O=[N+]([O-])c1c(Nc2ccccc2)ccc2nonc12	0	-3	x	-15	x	x	x
CCc1nnc(N/N=C/c2ccccc2F)n1N	1	0	7	93*	-9	-15	-10
CCN(CC)C(=O)CN(c1cccc(Br)c1)S(C)(=O)=O	0	1	-28	30*	18	2	-34
COCCNc1ncnc2c1cnn2-c1ccc(Cl)cc1	0	0	-10	33*	x	8	20
COc1ccc(/C=N/NC(=O)CCc2n[nH]c(=O)[nH]c2=O)cc1OC	0	3	3	-17	-9	x	x
COc1cc2c3nnc(-c4ccc(F)cc4)c-3cn(Cc3ccccc3)c2cc1OC	0	-2	x	41*	x	85*	120*
O=C1OC(/C=C/c2ccc(Cl)cc2Cl)=NC/1=C\c1cccs1	0	0	-15	-20	5	x	x
O=C(c1ccc(S(=O)(=O)N2CCc3ccccc3C2)cc1)N1CCCCC1	0	2	3	-12	-14	x	x
CCC(=O)OCCNc1cc(Sc2nc3ccccc3[nH]2)c2nonc2c1[N+](=O)[O-]	0	1	x	36*	2	110*	7
Cc1ccc(C(=O)OCn2ncc(Cl)c(Cl)c2=O)cc1	88*	-4	17	111*	x	115*	63*
Cc1ccc(-c2nc3ccccc3n2C)o1	0	-2	x	-23	x	x	x

Screening data deposited in PubChem by The Scripps Research Institute Molecular Screening Center.
